Source: PubChem
Hits are enriched below; roughly 14% of the tested compounds scored in any of these assays.
Marburg entry inh: qHTS for inhibitors of binding or entry into cells for Marburg Virus; AID 540276, 2011; Marburg virus pseudotyped entry inhibition, cell reporter; hit rate 1.8% among 300,000; Potency, µM (top dose mostly 37.8 µM), hits mostly inhibitors; calls by dose curve; tested in HEK293 cells
HCMV antiviral: qHTS Assay for inhibitors of the human cytomegalovirus (HCMV); hit rate 4.5% among 410,000; HFF cells, HCMV-luciferase reporter, 72 h; stronger effect = lower value; activity change, negative = inhibition, % at 57.5 µM; in the data active = activity change below about -60%; inconclusive = no clear call, values can overlap the other calls; inactive = above about -39%
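Screen run at 2 compound doses on HFFs infected with reporter HCMV, MOI 1 PFU/cell. Luciferase activity from cell lysates at 72 h post infection gave inhibition relative to buffer-only and Salinomycin wells.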
HCV inh: qHTS Assay for Inhibitors of Hepatitis C Virus (HCV). Huh7.5.1 HCVcc-Cre infection, luciferase reporter, 44 h. Potency, µM (titrated, usually from 41.8 µM), most hits filed as inhibitors. AID 651820, 2012. hit rate 3.4% among 340,000
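Infectious HCV cell culture screen: compound-treated cells (1,000/well, pre-plated 4 h) are infected with HCVcc-Cre at roughly 0.5 moi and grown 44 h. Infection is quantified by luciferase signal after 15 min substrate incubation at room temperature.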
Pf growth 48h: Primary qHTS for delayed death inhibitors of the malarial parasite plastid, 48 hour incubation. P. falciparum luciferase growth in erythrocytes, 48 h. Potency, µM (top dose mostly 28.7 µM), hits mostly inhibitors. hit rate 5.9% among 310,000. AID 504832, 2011
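Parasite viability was followed by luminescence of a genomically integrated firefly luciferase. Cultures held 0.1% parasitemia at 2% hematocrit (final), incubated under 5% CO2 at 37 C.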
Pf growth 96h: Primary qHTS for delayed death inhibitors of the malarial parasite plastid, 96 hour incubation. P. falciparum luciferase reporter growth, 96 h. Potency, µM (highest dose often 28.7 µM), actives largely listed as inhibitors. hit rate 6.9% among 320,000. AID 504834, 2011
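Two parasite generations (96 h, 37 C, 5% CO2) of compound exposure in infected erythrocytes (0.05% parasitemia, 2% hematocrit). Luciferase-reporter P. falciparum; decreased luminescence indicates inhibited growth, aimed at apicoplast-acting delayed death.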
Lassa entry inh: qHTS for Inhibitors of binding or entry into cells for Lassa Virus | Lassa virus pseudotype entry inhibition, cell reporter | Potency, µM (highest dose often 37.9 µM), usual class: inhibitors | hit rate 1.2% among 300,000 | AID 540256, 2011; calls by dose curve; tested in HEK293 cells; note: nearly all actives have a fitted effect of over 50% in size
Numbers stand for hits; . = inactive; ? = inconclusive; / = no result given; [ ] = another dose, or the depositor's remark. Unless noted, calls come from the whole dose curve; as a rule, active = well fitted inhibition curve with a large enough effect; inconclusive = small, poorly fitted or top-dose-only effect, or another doubt; inactive = no such curve, though single readings can be large or run the other way.

SMILES	Marburg entry inh	HCMV antiviral	HCV inh	Pf growth 48h	Pf growth 96h	Lassa entry inh
Cc1noc(C)c1COC(=O)CCN1c2ccccc2Sc2ccccc21	?	.	.	?	12µM	?
COc1ccc(OC)c(Nc2nc(NCCO)c3ccccc3n2)c1	?	.	?	2.1µM	?	.
COc1cccc(CN2CC(C(=O)N3CCN(C(C)C)CC3)CCC2=O)c1 (stereo not drawn)	.	.	/	.	.	.
COCCCN(C(=O)C1=COCCO1)c1c(N)n(Cc2ccccc2)c(=O)[nH]c1=O	/	.	/	/	/	/
CC(=O)Nc1cccc(C(=O)OCC(=O)NCc2ccc(F)cc2)c1	.	.	.	13µM	.	.
Cc1c(Cl)cccc1-n1ncc(C(=O)N2CCN(C)CC2)c1C1CCN(C(=O)OC(C)(C)C)CC1	/	.	/	/	/	?
COc1ccc(C2c3ccc4ccccc4c3Oc3ncn(CCO)c(=N)c32)cc1 (stereo not drawn)	?	/	?	?	.	8.91µM
CN([C@H]1CCS(=O)(=O)C1)S(=O)(=O)c1cccc2nsnc12	.	/	/	/	/	/
O=C(NC(=S)/C(=C1\CCCCCN1)[N+](=O)[O-])c1ccccc1	?	/	.	/	/	?
Cc1ccc(O)c(CN2CCN(c3ccccc3)CC2)c1	?	.	.	2.6µM	.	.
CCc1noc(C)c1C(=O)N1CC(C)SC1=Nc1ccc(Cl)cc1 (stereo not drawn)	.	.	?	10µM	13µM	.
COC(=O)[C@@]12CCCCN1[C@H](c1ccc(-c3cc(C(C)=O)cs3)c(OC)c1)[C@H]1C(=O)N(C)C(=O)[C@H]12	/	.	.	4.1µM	?	/
Cc1nc(N2CCOCC2)c2c3c(sc2n1)CCC3	.	.	?	10.4µM	?	.
CC(=Cc1ccccc1)C=C1SC(=S)N(CCCC(=O)Nc2ccc(C(=O)O)cc2)C1=O	/	.	/	/	/	/
CCOc1cc2c3c(c1)C(C)=CC(C)(C)N3C(=O)C2=O	/	-63	.	.	.	/
COc1ccc(C(=O)OCC(=O)Nc2ccccc2)cc1[N+](=O)[O-]	/	.	.	.	.	/
Cn1c(=O)c2c(nc(N3CCOCC3)n2Cc2cccc(Br)c2)n(C)c1=O	.	.	/	/	/	.
O=C(NCc1ccc2[nH]c3c(c2c1)CCCC3)c1ccc(S(=O)(=O)N2CCOCC2)cc1	.	.	?	?	?	?
C#CCOCCOCCOCCNc1nc(N2CCN(C(=O)[C@H](CCCN=C(N)N)n3cc(C(N)[C@H](C)CC)nn3)CC2)nc(N2CCN(C(=O)[C@H](CC(N)=O)n3cc(C(N)[C@@H](C)CC)nn3)CC2)n1 (stereo partly drawn)	/	.	.	/	/	/
Cc1cc2c3c(c1)C(C)CC(C)(C)N3C(=O)C2=O (stereo not drawn)	.	.	.	.	.	.
CC(C)(C)c1ccc(C(=O)NNc2ncccc2-n2cccc2)cc1	/	-60	.	?	?	/
CC1=C(C(=O)N(C)C)CC(CC(=O)NCc2cccc3ccccc23)C(=O)N1CCC1=CCCCC1 (stereo not drawn)	/	.	/	/	/	/
O=C1CN(C(=O)c2ccc(S(=O)(=O)N3CCCCC3)cc2)C(c2ccc(F)cc2)c2cc(Cl)ccc2N1 (stereo not drawn)	8.91µM	.	/	/	/	?
COc1ccc(N=C2C(=Nc3ccc(OC)cc3)N(c3ccc(OC)cc3)C(=S)N2c2ccccc2)cc1	.	.	?	.	/	.
CC1(C(=O)NCc2ccc3c(c2)OCO3)CCN1Cc1csc2ccccc12 (stereo not drawn)	/	.	/	/	/	/
SMILES	Marburg entry inh	HCMV antiviral	HCV inh	Pf growth 48h	Pf growth 96h	Lassa entry inh
Cc1ccc(S(=O)(=O)N2CCOCC2)cc1C(=O)Nc1nc(-c2cccnc2)cs1	.	.	.	9.28µM	.	.
CCSc1ncc(Cl)c(C(=O)Nc2ccc(S(=O)(=O)N3CCCCC3CC)cc2)n1 (stereo not drawn)	.	.	/	/	/	?
Cc1ccc(S(=O)(=O)Nc2ccc(Nc3nccn4c(-c5cccc(OC(F)(F)F)c5)cnc34)cc2)cc1	/	.	/	/	/	/
c1ccc(-c2ccc3cnccc3n2)cc1	/	.	/	/	/	/
CCN(CCCCCN(C)C)Cc1cc2ccccc2o1	10µM	.	?	10µM	5.2µM	?
CC[C@]12c3[nH]c4ccc(Cl)cc4c3CCN1C(=O)[C@@H](CC(=O)NCCN1CCOCC1)C[C@@H]2C(=O)N1CCN(C(=O)c2ccco2)CC1	/	.	.	/	/	/
CC(=O)c1ccc(NS(=O)(=O)Cc2ccc(Cl)cc2)cc1	.	.	.	.	/	.
COc1ccc(C(CC(=O)Nc2nccs2)C(C)C)cc1 (stereo not drawn)	?	.	.	?	13µM	.
O=C(CN1CCCC1)N1c2ccccc2Sc2ccccc21	.	.	?	?	.	.
CC(C)CN(C(=O)c1nn(C)c(=O)c2ccccc12)c1nc2ccccc2s1	.	.	.	10µM	/	.
O=C(CSc1nc(-c2ccco2)cc(C(F)(F)F)n1)Nc1ccc2c(c1)OCO2	.	?	3.55µM	.	.	.
CC(C)n1cc(C(=O)c2cc(Br)ccc2O)cc(C#N)c1=O	.	.	.	/	2.6µM	.
N#Cc1sc2nc(C3CC3)cc(-c3ccccc3)c2c1N	.	?	?	.	.	.
CCCN(Cc1cc2cc(C)ccc2[nH]c1=O)C(=O)c1cccc(Cl)c1	.	.	/	/	/	?
COc1ccccc1CCC(=O)Nc1cccc(S(=O)(=O)N2CCCCCC2)c1	.	.	10µM	?	.	.
Cc1ccc(CNC(=O)C2CCC(=O)N(CCc3ccc(Cl)cc3)C2)cc1 (stereo not drawn)	.	.	.	.	9.3µM	.
NC(=O)c1ccc(N2CCN(c3ncc(C(F)(F)F)cc3Cl)CC2)cc1	.	?	.	.	.	/
OC1CCCN(C(=S)NCc2ccccc2)C1 (stereo not drawn)	.	.	.	.	3.3µM	.
Cc1ccccc1NC(=O)CCC(=O)N/N=C/c1cccnc1	.	.	.	?	?	.
Cc1ccc(Sc2ccc(N3CCCC(C(=O)Nc4ccc(Br)cc4)C3)nn2)cc1 (stereo not drawn)	.	.	/	/	/	1.12µM
CCS(=O)(=O)c1ncc(Cl)c(C(=O)Nc2ccc(C)cc2)n1	7.94µM	-100.5	?	.	.	?
Cc1cccc(C)c1Nc1oc(-c2ccccc2)nc1-c1ccccc1F	?	/	/	/	/	.
CCOc1ccc(NC(=O)C(C)Sc2nc3ncccc3o2)cc1 (stereo not drawn)	/	.	/	/	/	.
O=C1N=C(N2CCOCC2)S/C1=C/c1cccs1	.	.	.	.	12µM	.
O=C1OC(Nc2nc(-c3ccc(F)cc3)cs2)c2ccccc21 (stereo not drawn)	?	-91	.	?	?	.
CC1CCCC(NC(=O)CN(C)CC(=O)Nc2ccc(F)cc2)C1C (stereo not drawn)	/	.	?	.	.	/
O=C1[C@H]2[C@@H](c3ccc(F)cc3)N3C(=O)N(c4ccc(Br)cc4)C(=O)[C@@]3(Cc3ccccc3)[C@H]2C(=O)N1C1CCCCC1	/	.	.	3.3µM	3.7µM	/
CCOC(=O)c1cnc2ccc(OC)cc2c1NCCc1ccccc1	/	?	/	/	/	.
O=C(O)CSc1ccnc2cc(Cl)ccc12	.	.	.	.	.	.
